FLuc modulator: inhibits or activates purified firefly luciferase, miR-21 counter-screen. AID 588342. Potency, µM (highest dose often 57.5 µM), most hits filed as inhibitors. 360,000 tested, 6.9% active. P08659. purified FLuc, Km substrates, luminescence inhibition; further: nearly all actives have a fitted effect of over 55% in size
Target sequence (P08659 whole entry, looked up): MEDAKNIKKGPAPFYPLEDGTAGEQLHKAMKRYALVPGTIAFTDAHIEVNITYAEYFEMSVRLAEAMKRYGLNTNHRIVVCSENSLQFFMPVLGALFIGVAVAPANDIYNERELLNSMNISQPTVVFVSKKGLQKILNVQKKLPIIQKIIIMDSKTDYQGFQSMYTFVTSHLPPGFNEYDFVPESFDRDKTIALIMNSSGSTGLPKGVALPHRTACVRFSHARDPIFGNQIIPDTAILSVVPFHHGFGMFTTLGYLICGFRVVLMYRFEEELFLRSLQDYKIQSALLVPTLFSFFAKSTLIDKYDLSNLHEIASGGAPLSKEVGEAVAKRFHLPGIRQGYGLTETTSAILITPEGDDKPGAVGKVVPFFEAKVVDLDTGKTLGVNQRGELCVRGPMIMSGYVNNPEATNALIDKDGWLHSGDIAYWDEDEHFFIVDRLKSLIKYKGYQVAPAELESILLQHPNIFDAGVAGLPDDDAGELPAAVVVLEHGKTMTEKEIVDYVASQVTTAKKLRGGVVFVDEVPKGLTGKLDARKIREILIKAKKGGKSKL
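Purified P. pyralis luciferase, 10 nM final, with Km-level 10 uM D-luciferin and 10 uM ATP in 50 mM Tris acetate pH 7.5, 10 mM Mg acetate, 0.01% Tween-20, 0.05% BSA; 6-point qHTS titration about 60 µM downward; luminescence read.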
ELG1 genotox: inducers of genotoxicity in HEK293T ELG1-luciferase cells | HEK293T ELG1-luciferase reporter, luminescence, 16 h | 330,000 tested, 1.3% active | Potency, µM (series often up to 46 µM), most hits filed as activators; further: nearly all actives have a fitted effect of over 60% in size
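ELG1-luciferase HEK293T cells, 2,000/well; compound pinned in; 16 hr, 37 °C, 5% CO2; ONE-Glo, 30 min RT; luminescence on CCD imager.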
NPC1 promoter act: activates the NPC1 promoter; Huh7 NPC1 promoter luciferase reporter, 24 h; Potency, µM (titrated, usually from 9.22 µM), actives largely listed as activators; 320,000 tested, 2.4% active; further: nearly all actives have a fitted effect of over 60% in size
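Readout is luciferase luminescence, reflecting NPC1 promoter activation in stably transfected Huh7 cells after 24 h compound exposure at 37 °C in reduced-serum medium with 10% FBS.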
Rab9 prom act: activates the Rab9 promoter. Huh7 Rab9 promoter-luciferase reporter, luminescence, 24 h. Potency, µM (titrated, usually from 9.22 µM), hits mostly activators. 320,000 tested, 2.8% active. AID 485297; further: nearly all actives have a fitted effect of over 60% in size
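Measured in stably transfected Huh7 cells bearing a Rab9 promoter–luciferase construct: 24 h compound treatment at 37 °C, followed by luminescence detection.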
SMN2 splice up: increases expression of the SMN2 splice variant | 210,000 tested, 2.8% active | Potency, µM (series often up to 46.1 µM), most hits filed as activators | HEK293 SMN2-luciferase splicing reporter, luminescence, 30-36 h | AID 1458; further: nearly all actives have a fitted effect of over 55% in size
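HEK293 cells carry an SMN2 minigene-luciferase reporter in which exon 7 inclusion puts luciferase in frame. Cells were seeded at 2000 cells/well, attached for 10-12 hours, then exposed to compounds for 30-36 hours at 37C before ONE-Glo luminescence.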
Each line names hits and unclear results; the compound was inactive in the other large screens. In the library only some 7.4% were active in any assay of this set; here they are far more common. The call rests on the fitted dose curve; in most records, active means well fitted curve in the direction sought with a large enough effect; inconclusive means small, poorly fitted or top-dose-only effect, or another doubt; inactive means no such curve, though single readings can be large; an effect the other way counts as inactive or inconclusive.

CCc1ccc(NS(=O)(=O)c2ccc(NC(=O)N3CCCC3)cc2)cc1	none (no result: ELG1 genotox, NPC1 promoter act, Rab9 prom act, SMN2 splice up)
COc1ccc(-c2cc(C(=O)NCCN3CCOCC3)c3ccccc3n2)cc1	FLuc modulator 17µM
CC(=O)Nc1ccc2c(c1)CCC2=O	none
COc1cccc(-c2nc(-c3cccs3)no2)c1	FLuc modulator 0.27µM, ELG1 genotox inconclusive, NPC1 promoter act 2.8µM, Rab9 prom act 2.5µM (no result: SMN2 splice up)
Fc1ccc(-c2nc(-c3cnccn3)no2)c(Cl)c1	FLuc modulator 2.39µM, ELG1 genotox inconclusive, NPC1 promoter act 0.447µM, Rab9 prom act 0.316µM (no result: SMN2 splice up)
Cc1ccc(-c2ocnc2C(=O)Nc2ccccc2NC(=O)c2ccccn2)cc1	FLuc modulator 15µM (no result: SMN2 splice up)
Cc1cc(C)c2nc(-n3nc(C)cc3N)cc(C)c2c1	FLuc modulator 1.2µM, ELG1 genotox inconclusive, Rab9 prom act inconclusive, SMN2 splice up 11µM
CCOC(=O)C(=CNc1cc(C)ccn1)C(=O)OCC	none
CCOCCCN(C)C1CCN(C(=O)c2oc3ccccc3c2NC(=O)COc2ccc(F)cc2)CC1	none (no result: SMN2 splice up)
CC1(C)CC(=O)C(N=Nc2c(Cl)cc(Cl)cc2Cl)=C(O)C1	FLuc modulator inconclusive
CCN(c1ccccc1)S(=O)(=O)c1ccc(-c2cc(C)no2)s1	none (no result: ELG1 genotox, NPC1 promoter act, Rab9 prom act, SMN2 splice up)
CC1=NN2C(=N)/C(=C\c3ccc(SCc4ccccc4)o3)C(=O)N=C2S1	none
Cn1c(SCc2ccc(F)cc2)nnc1-c1cnccn1	none (no result: SMN2 splice up)
CC(C)c1nn2c(=O)cc(COC(=O)C3CCCCC3)nc2s1	FLuc modulator 23.9µM (no result: ELG1 genotox, NPC1 promoter act, Rab9 prom act, SMN2 splice up)
S=C(Nc1ccc2c(c1)OCO2)N1CCN(Cc2ccco2)CC1	FLuc modulator 1.35µM, NPC1 promoter act inconclusive, Rab9 prom act inconclusive (no result: SMN2 splice up)
COc1ccc(Br)cc1C(=O)Nc1cccc(NC(=O)c2ccco2)c1	FLuc modulator 24µM (no result: SMN2 splice up)
O=C(NC(=O)c1ccccc1)Nc1ccccn1	FLuc modulator 0.27µM, ELG1 genotox inconclusive, Rab9 prom act 1.3µM (no result: SMN2 splice up)
COc1ccc(N(Cc2nnc3n2CCCCC3)C(=O)Nc2ccc(Cl)cc2)cc1Cl	none (no result: ELG1 genotox, NPC1 promoter act, Rab9 prom act, SMN2 splice up)
O=C(O)COc1ccc(Br)cc1CP(=O)(c1ccccc1)c1ccccc1	none (no result: SMN2 splice up)
CCCCCc1ccc(-c2ccc(OC)cc2)nc1	FLuc modulator inconclusive (no result: SMN2 splice up)
Cc1ccccc1C(=O)OCc1cc(=O)n2nc(C(C)C)sc2n1	FLuc modulator 16.9µM (no result: ELG1 genotox, NPC1 promoter act, Rab9 prom act, SMN2 splice up)
Cc1ccccc1C(=O)Nc1ccccc1C(=O)N/N=C\c1ccco1	FLuc modulator inconclusive
CCOC(=O)Cc1csc(NC(=O)/C=C/c2ccc(OC)cc2)n1	FLuc modulator 1.3µM
O=C(N/N=C/c1cn(-c2ccccc2)nc1-c1cccs1)c1ccccc1F	FLuc modulator 21.3µM
CCOC(=O)c1c(C)oc2cc(Cl)c(O)c(CN(C)C)c12	FLuc modulator 15µM, ELG1 genotox inconclusive (no result: SMN2 splice up)
Cc1ccc(NC(=O)N2CCCCCC2)cc1	FLuc modulator 15.1µM, ELG1 genotox inconclusive, NPC1 promoter act inconclusive, Rab9 prom act inconclusive (no result: SMN2 splice up)
CCN=c1scc(-c2cccs2)n1/N=C/c1cc(OC)ccc1O	FLuc modulator 2.39µM, ELG1 genotox inconclusive, NPC1 promoter act 2µM, Rab9 prom act inconclusive, SMN2 splice up inconclusive
CCCCOc1ccc(C(=O)N/C(=C/C=C/c2ccccc2)C(=O)NC)cc1	FLuc modulator 17µM
CC1=C(C(=O)OCc2ccccc2)C(c2ccc(Cl)cc2)NC(=O)N1CCCC(=O)O (stereo not given)	none (no result: SMN2 splice up)
O=C(N/N=C/c1cccc(OC(=O)c2ccco2)c1)c1ccc(F)cc1	FLuc modulator 3.79µM, ELG1 genotox inconclusive
CCOc1ccc2ccccc2c1/C=N/NC(=O)CNC(=O)c1ccccc1O	none (no result: SMN2 splice up)
CCOc1ccc(N2CC(NC(=O)c3ccc(S(=O)(=O)N4CCCC4)cc3)CC2=O)cc1 (stereo not given)	none (no result: ELG1 genotox, NPC1 promoter act, Rab9 prom act, SMN2 splice up)
Cc1ccc(-c2cc(C(=O)Nc3cnn(C(C)C)c3)no2)cc1	FLuc modulator inconclusive (no result: SMN2 splice up)
Cc1ccccc1CS(=O)(=O)Cc1ccc(C(=O)NCc2ccc(F)cc2)o1	none (no result: ELG1 genotox, NPC1 promoter act, Rab9 prom act, SMN2 splice up)
Cc1cc(N)n(-c2ccccc2)n1	none
COc1ccc(CCNC(=O)c2cc(-c3ccc(C)c(C)c3O)n[nH]2)cc1OC	FLuc modulator inconclusive
Cc1c(CC(=O)NCCC(=O)O)c(=O)oc2cc3oc4c(c3cc12)CCCC4	FLuc modulator 16.9µM (no result: SMN2 splice up)
Cc1ccc(-c2nc3c4ccccc4n(Cc4cccc(Cl)c4)c(=O)n3n2)cc1	none (no result: ELG1 genotox, NPC1 promoter act, Rab9 prom act, SMN2 splice up)
